Data published in PubChem BioAssay (NCI).
This is part of a sample that, as a whole, favours compounds with a hit. Of some 79,000 tested, about 15% had one in any assay. Unmarked numbers belong to inactive results. The source made the active and inactive calls. Rule as the data show it: active = growth inhibition above about 70%; inactive = the rest.

How the values were obtained:
[1] = NCI Yeast Anticancer Drug Screen. Data for the rad52 strain (AID 147);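 also: 0% = growth of vehicle-treated control cultures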; conditions: S. cerevisiae rad52 mutant growth inhibition, hits give high values
Summary of the method: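 Inhibition of yeast growth, referenced to vehicle controls, was the measured output for a strain with defective DNA damage repair.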

[2] = NCI Yeast Anticancer Drug Screen. Data for the wt1 strain (AID 149);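 also: 0% = growth of vehicle-treated wt1 cultures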; conditions: S. cerevisiae wt1 strain (SPY 50644) growth inhibition, hits give high values
Summary of the method: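 Using yeast strain wt1, compound-induced growth inhibition was determined against vehicle-treated cultures.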

[3] = NCI Yeast Anticancer Drug Screen. Data for the rad50EPP+ strain (AID 151);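 also: 0% = growth of vehicle-treated control cultures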; conditions: S. cerevisiae rad50 mutant strain, hits give high values
Summary of the method: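 Genetically defined yeast (rad50EPP+, DNA damage repair alteration) is grown with compound, and inhibition of growth is expressed relative to vehicle-treated controls.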

[4] = NCI Yeast Anticancer Drug Screen. Data for the mgt1 strain (AID 153); conditions: S. cerevisiae mgt1 mutant growth inhibition, hits give high values
Summary of the method: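 In the mgt1 strain, test compounds were added and growth inhibition was determined relative to vehicle-treated controls.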

[5] = NCI Yeast Anticancer Drug Screen. Data for the rad50 strain (AID 155);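 also: 0% = growth of vehicle-only cultures of the same strain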; conditions: S. cerevisiae rad50 strain growth inhibition, hits give high values
Summary of the method: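 Relative growth inhibition (compound vs vehicle) was measured in yeast with a defined repair-gene alteration.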

[6] = NCI Yeast Anticancer Drug Screen. Data for the mec2-1 strain (AID 157); conditions: S. cerevisiae mec2-1 strain, hits give high values
Summary of the method: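 Each compound was tested on mec2-1 yeast, a strain altered in DNA damage repair or cell cycle control. Growth inhibition is reported relative to vehicle.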

[7] = NCI Yeast Anticancer Drug Screen. Data for the rad14 strain (AID 159);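 also: 0% = growth of vehicle-treated control cultures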; conditions: S. cerevisiae rad14 strain growth inhibition, hits give high values
Summary of the method: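 Screen for anticancer potential: a yeast strain altered in DNA damage repair is grown with compound, and reduced growth is quantified against vehicle controls.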

[8] = NCI Yeast Anticancer Drug Screen. Data for the sgs1 mgt1 strain (AID 161);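 also: 0% = growth of cultures given vehicle only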; conditions: S. cerevisiae sgs1 mgt1 strain, hits give high values
Summary of the method: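 Genetically altered yeast, compound exposure, growth inhibition relative to vehicle.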

[9] = NCI Yeast Anticancer Drug Screen. Data for the CLN2oe strain (AID 163);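 also: 0% = growth of vehicle-only control cultures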; conditions: S. cerevisiae CLN2oe strain, hits give high values
Summary of the method: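 First, the altered yeast strain was treated with each compound; second, its growth was measured; finally, inhibition was derived by comparison with vehicle controls.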

[10] = NCI Yeast Anticancer Drug Screen. Data for the cln2 rad14 strain (AID 165);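 also: 0% = growth equal to vehicle treated cultures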; conditions: S. cerevisiae cln2 rad14 strain, hits give high values
Summary of the method: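 Test compounds were added to cln2 rad14 yeast cultures; inhibition of growth was then determined by comparison with vehicle treatment.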

[11] = NCI Yeast Anticancer Drug Screen. Data for the bub3 strain (AID 167); conditions: S. cerevisiae bub3 mutant strain, hits give high values
Summary of the method: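 Screening used yeast with an engineered genetic alteration affecting cell cycle control. Compound-exposed cultures were compared with vehicle cultures, and reduced growth was taken as inhibition.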

[12] = NCI Yeast Anticancer Drug Screen. Data for the wt2 strain (AID 169);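 also: 0% = growth of vehicle-treated yeast cultures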; conditions: S. cerevisiae wt2 strain growth inhibition, hits give high values
Summary of the method: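 The panel's yeast strains carry defined changes in DNA repair or cell cycle genes. Each strain is grown with compound, and growth loss is scored relative to vehicle.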

[13] = NCI Yeast Anticancer Drug Screen. Data for the mlh1 strain (AID 171);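 also: 0% = growth of vehicle-treated control cultures of the same strain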; conditions: S. cerevisiae mlh1 strain growth inhibition, hits give high values
Summary of the method: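 Inhibition values reflect reduced yeast growth in the presence of compound, referenced to vehicle controls, using a strain chosen for its alteration in DNA repair or cell cycle control.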

[14] = NCI Yeast Anticancer Drug Screen. Data for the sgs1 strain (AID 173);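 also: 0% = growth of vehicle-only control cultures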; conditions: S. cerevisiae sgs1 mutant, hits give high values
Summary of the method: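 Vehicle-treated cultures served as reference for growth inhibition of a yeast strain altered in DNA damage repair or cell cycle control after compound exposure.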

[15] = NCI Yeast Anticancer Drug Screen. Data for the mlh1 rad18 strain (AID 175); conditions: S. cerevisiae mlh1 rad18 strain growth inhibition, hits give high values
Summary of the method: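 Inhibition values reflect reduced growth of mutant yeast versus vehicle-treated controls following compound exposure; the mutations affect DNA damage repair.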

[16] = NCI Yeast Anticancer Drug Screen. Data for the rad18 strain (AID 177); conditions: S. cerevisiae rad18 mutant growth inhibition, hits give high values
Summary of the method: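 Steps: expose repair-mutant yeast to compound; measure growth; express as inhibition relative to vehicle control.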

[17] = at 5.0 µM (retest, dose inferred, filed as 0.5)
[18] = at 50.0 µM (retest, dose inferred, filed as 5.0)

SMILES: N#C/C(=C\c1cccc(OCc2ccccc2)c1)c1ccc([N+](=O)[O-])cc1
- growth inhibition ([1]; at 1.2 µM): -24%
- growth inhibition ([1]; at 3.7 µM): -19%
- growth inhibition ([1]; at 11.0 µM): -26%
- growth inhibition ([1]; at 33.0 µM): -28%
- growth inhibition ([1]; at 100.0 µM): -37%
- growth inhibition ([2]; at 1.2 µM): -18%
- growth inhibition ([2]; at 3.7 µM): -4%
- growth inhibition ([2]; at 11.0 µM): -22%
- growth inhibition ([2]; at 33.0 µM): -28%
- growth inhibition ([2]; at 100.0 µM): -33%
- growth inhibition ([3]; at 1.2 µM): -66%
- growth inhibition ([3]; at 3.7 µM): -49%
- growth inhibition ([3]; at 11.0 µM): -63%
- growth inhibition ([3]; at 33.0 µM): -82%
- growth inhibition ([3]; at 100.0 µM): -88%
- growth inhibition ([4]; at 1.2 µM): -35%
- growth inhibition ([4]; at 3.7 µM): -29%
- growth inhibition ([4]; at 11.0 µM): -61%
- growth inhibition ([4]; at 33.0 µM): -53%
- growth inhibition ([4]; at 100.0 µM): -71%
- growth inhibition ([5]; at 1.2 µM): -5%
- growth inhibition ([5]; at 3.7 µM): -25%
- growth inhibition [5, 17]: 53%
- growth inhibition ([5]; at 11.0 µM): -22%
- growth inhibition ([5]; at 33.0 µM): -23%
- growth inhibition [5, 18]: 97% (active)
- growth inhibition ([5]; at 50.0 µM): 10.9%
- growth inhibition ([5]; at 100.0 µM): -23%
- growth inhibition ([6]; at 1.2 µM): -88%
- growth inhibition ([6]; at 3.7 µM): -74%
- growth inhibition [6, 17]: 61%
- growth inhibition ([6]; at 11.0 µM): -81%
- growth inhibition ([6]; at 33.0 µM): -91%
- growth inhibition [6, 18]: 96% (active)
- growth inhibition ([6]; at 50.0 µM): 14.2%
- growth inhibition ([6]; at 100.0 µM): -96%
- growth inhibition ([7]; at 1.2 µM): -43%
- growth inhibition ([7]; at 3.7 µM): -48%
- growth inhibition ([7]; at 11.0 µM): -24%
- growth inhibition ([7]; at 33.0 µM): -51%
- growth inhibition ([7]; at 100.0 µM): -84%
- growth inhibition [8, 17]: -10%
- growth inhibition [8, 18]: 43%
- growth inhibition ([8]; at 50.0 µM): 27.9%
- growth inhibition ([9]; at 1.2 µM): 11%
- growth inhibition ([9]; at 3.7 µM): -17%
- growth inhibition ([9]; at 11.0 µM): -28%
- growth inhibition ([9]; at 33.0 µM): -31%
- growth inhibition ([9]; at 100.0 µM): -39%
- growth inhibition [10, 17]: 33%
- growth inhibition [10, 18]: 43%
- growth inhibition ([10]; at 50.0 µM): 0.05%
- growth inhibition ([11]; at 1.2 µM): -28%
- growth inhibition ([11]; at 3.7 µM): -42%
- growth inhibition [11, 17]: -5%
- growth inhibition ([11]; at 11.0 µM): -37%
- growth inhibition ([11]; at 33.0 µM): -40%
- growth inhibition [11, 18]: 29%
- growth inhibition ([11]; at 50.0 µM): 61.1%
- growth inhibition ([11]; at 100.0 µM): -60%
- growth inhibition ([12]; at 1.2 µM): -34%
- growth inhibition ([12]; at 3.7 µM): -43%
- growth inhibition ([12]; at 11.0 µM): -49%
- growth inhibition ([12]; at 33.0 µM): -61%
- growth inhibition ([12]; at 100.0 µM): -75%
- growth inhibition ([13]; at 1.2 µM): -44%
- growth inhibition ([13]; at 3.7 µM): -41%
- growth inhibition ([13]; at 11.0 µM): -51%
- growth inhibition ([13]; at 33.0 µM): -64%
- growth inhibition ([13]; at 100.0 µM): -72%
- growth inhibition ([14]; at 1.2 µM): -39%
- growth inhibition ([14]; at 3.7 µM): -47%
- growth inhibition ([14]; at 11.0 µM): -64%
- growth inhibition ([14]; at 33.0 µM): -54%
- growth inhibition ([14]; at 100.0 µM): -59%
- growth inhibition [15, 17]: 50%
- growth inhibition [15, 18]: 98% (active)
- growth inhibition ([15]; at 50.0 µM): 15.2%
- growth inhibition ([16]; at 1.2 µM): -26%
- growth inhibition ([16]; at 3.7 µM): -29%
- growth inhibition ([16]; at 11.0 µM): -24%
- growth inhibition ([16]; at 33.0 µM): -49%
- growth inhibition ([16]; at 100.0 µM): -36%
